In publication PMC8159961, “Exploring protein hotspots by optimized fragment pharmacophores” (Nature Communications, 2021):

What follows are compounds tested against histone methyltransferase SET domain containing 2 (SETD2) (Homo sapiens, UniProt Q9BYW2) (assay: primary screen, binary call; higher = more effect of the substance).
Procedure: The Chemiluminescence assay evaluates SETD2 specific tri -methylation activity towards histone H3K36. The kit consist s of recombinant SETD2, S-adenosylmethionine and a specific H3K36me3 antibody and was performed according to the manufacturer’s protocol (Catalo g- No. 52060, https://bpsbioscience.com/setd2 -chemiluminescent-assay-kit-52060). Values were blank corrected and normalized . Enzymatic activities were calculated relative to the positive control of the kit (full enzymatic activity) and to the known SET doma in inhibitor Sinefungin28 used as negative control (complete enzymatic activity inhibition). Compounds used were diluted in DMSO.

histone methyltransferase SET domain containing 2 (SETD2), sequence (Q9BYW2 whole entry, looked up, the tested form may be a part): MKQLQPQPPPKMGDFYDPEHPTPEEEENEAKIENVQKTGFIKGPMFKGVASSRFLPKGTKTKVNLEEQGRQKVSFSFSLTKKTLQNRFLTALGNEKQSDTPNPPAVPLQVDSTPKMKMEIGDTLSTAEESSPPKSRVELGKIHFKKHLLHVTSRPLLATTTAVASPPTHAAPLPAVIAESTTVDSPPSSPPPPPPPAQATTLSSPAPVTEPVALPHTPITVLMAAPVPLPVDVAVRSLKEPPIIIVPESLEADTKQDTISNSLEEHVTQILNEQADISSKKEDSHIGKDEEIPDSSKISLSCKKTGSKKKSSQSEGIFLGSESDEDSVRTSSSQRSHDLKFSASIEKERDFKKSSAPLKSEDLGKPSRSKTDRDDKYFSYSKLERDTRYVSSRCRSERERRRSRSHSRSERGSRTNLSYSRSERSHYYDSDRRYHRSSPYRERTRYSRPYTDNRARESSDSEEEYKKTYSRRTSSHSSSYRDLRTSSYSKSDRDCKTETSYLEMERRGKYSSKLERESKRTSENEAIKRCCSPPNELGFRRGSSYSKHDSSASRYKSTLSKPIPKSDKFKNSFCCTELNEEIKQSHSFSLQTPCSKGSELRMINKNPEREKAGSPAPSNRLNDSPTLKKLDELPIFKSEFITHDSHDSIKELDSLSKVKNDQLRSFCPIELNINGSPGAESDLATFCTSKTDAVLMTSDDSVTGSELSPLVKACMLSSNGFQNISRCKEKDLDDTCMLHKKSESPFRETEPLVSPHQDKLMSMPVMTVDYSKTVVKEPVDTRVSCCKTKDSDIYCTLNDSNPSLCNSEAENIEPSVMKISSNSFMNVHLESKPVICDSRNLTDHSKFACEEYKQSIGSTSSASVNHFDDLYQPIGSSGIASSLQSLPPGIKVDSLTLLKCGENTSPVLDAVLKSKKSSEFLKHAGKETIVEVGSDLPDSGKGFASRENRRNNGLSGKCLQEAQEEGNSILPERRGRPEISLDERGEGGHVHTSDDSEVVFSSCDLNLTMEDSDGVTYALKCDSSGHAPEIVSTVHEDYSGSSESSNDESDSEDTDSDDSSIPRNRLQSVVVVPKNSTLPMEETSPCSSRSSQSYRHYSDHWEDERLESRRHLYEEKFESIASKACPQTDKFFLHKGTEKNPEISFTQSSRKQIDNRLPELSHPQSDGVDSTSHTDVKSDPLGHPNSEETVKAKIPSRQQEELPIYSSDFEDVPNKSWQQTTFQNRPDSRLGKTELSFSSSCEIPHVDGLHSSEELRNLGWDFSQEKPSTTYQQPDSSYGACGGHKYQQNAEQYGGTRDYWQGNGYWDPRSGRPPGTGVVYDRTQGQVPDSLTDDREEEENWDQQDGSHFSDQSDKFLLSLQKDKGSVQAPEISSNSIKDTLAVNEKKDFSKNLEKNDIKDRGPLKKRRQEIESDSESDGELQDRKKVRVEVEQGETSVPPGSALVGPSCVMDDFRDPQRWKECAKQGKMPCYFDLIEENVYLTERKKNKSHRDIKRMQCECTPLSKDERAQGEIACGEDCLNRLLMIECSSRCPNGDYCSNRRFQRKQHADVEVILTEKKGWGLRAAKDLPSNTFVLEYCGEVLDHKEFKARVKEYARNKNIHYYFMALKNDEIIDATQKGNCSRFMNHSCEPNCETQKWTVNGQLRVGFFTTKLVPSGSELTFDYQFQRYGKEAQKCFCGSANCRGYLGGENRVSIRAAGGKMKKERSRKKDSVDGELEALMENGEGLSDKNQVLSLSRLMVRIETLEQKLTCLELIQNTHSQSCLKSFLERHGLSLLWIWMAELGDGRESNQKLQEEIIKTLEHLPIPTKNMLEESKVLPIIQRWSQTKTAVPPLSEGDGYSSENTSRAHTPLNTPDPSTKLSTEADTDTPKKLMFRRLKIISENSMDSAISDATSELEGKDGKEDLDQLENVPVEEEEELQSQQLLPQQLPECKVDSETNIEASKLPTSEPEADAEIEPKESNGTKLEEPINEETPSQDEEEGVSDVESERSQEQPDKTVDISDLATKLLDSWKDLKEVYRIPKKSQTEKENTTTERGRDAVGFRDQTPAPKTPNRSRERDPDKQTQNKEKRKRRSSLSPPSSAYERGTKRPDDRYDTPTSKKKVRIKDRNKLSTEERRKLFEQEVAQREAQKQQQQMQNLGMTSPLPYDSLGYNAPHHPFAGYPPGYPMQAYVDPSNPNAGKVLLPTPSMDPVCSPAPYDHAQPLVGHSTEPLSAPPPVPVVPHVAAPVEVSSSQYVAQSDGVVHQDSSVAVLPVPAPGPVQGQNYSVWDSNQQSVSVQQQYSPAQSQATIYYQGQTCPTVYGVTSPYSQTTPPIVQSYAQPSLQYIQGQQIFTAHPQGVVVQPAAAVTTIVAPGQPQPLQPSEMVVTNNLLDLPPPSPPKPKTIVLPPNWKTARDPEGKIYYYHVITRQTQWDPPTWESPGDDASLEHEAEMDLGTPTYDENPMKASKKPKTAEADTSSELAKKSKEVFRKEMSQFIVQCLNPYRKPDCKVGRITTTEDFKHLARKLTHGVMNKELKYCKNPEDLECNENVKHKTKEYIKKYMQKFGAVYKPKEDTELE

SETD2, inactive:
O=C(O)c1cccc(Nc2ncccn2)c1 0
CCN(CC)c1cccc(C)c1 0
O=C(c1ccccc1)N1CCC(CO)CC1 0
COc1cccc(NC2=NCCCCC2)c1 0
C1=C[C@H]2O[C@@H]1c1ccccc12 0
Cc1cc(C)c2c(=O)[nH]n(C)c2n1 0
O=C1NC2(CCCC2)Nc2ccccc21 0
Cc1ccc(C)n1Cc1ccccc1Cl 0
N[C@H]1c2ccccc2C[C@H]1CO 0
O=c1[nH]ncc2c1oc1ccccc12 0
COc1ccc(C2=CCNCC2)cc1 0
O=C(O)c1ccc(CN2CCOCC2)cc1 0
Oc1ccccc1N1CCCCC1 0
NC(=O)N1CCC(C(=O)O)CC1 0
O=C1CCN(c2ccncc2)CC1 0
Cn1nc(C(F)(F)F)cc1O 0
c1ccc2oc(C3CCCNC3)nc2c1 (stereo not shown) 0
N#CCCN1CCc2ccccc21 0
N#Cc1ccc(C(=O)N2CCOCC2)cc1 0
NC(c1ccccc1)c1ccccc1 0
O=c1[nH]c2c(s1)CCC2 0
Cc1cnc(C(F)(F)F)cn1 0
O=C(O)c1cnc(-c2ccccc2)s1 0
CC(=O)c1ccc2c(c1)CCCN2 0
Brc1ccc(-c2ccon2)cc1 0
CCCN1C(=O)CC(=O)NC1=S 0
O=C(O)C1CCN(c2ncccn2)CC1 0
c1ccc(Nc2nncs2)cc1 0
NC1CCc2ccccc21 (stereo not shown) 0
COC(=O)c1c(C)nc(C2CC2)[nH]c1=O 0
Oc1ccc(C2CCNCC2)cc1 0
O=C1NC(=O)C2(CCc3ccccc32)N1 (stereo not shown) 0
Cn1c(CO)nc2ccccc21 0
N#Cc1ccc2ncsc2c1 0
CS(=O)(=O)c1ccc(OC(F)(F)F)cc1 0
N#CC1CCS(=O)(=O)C1 (stereo not shown) 0
c1ccc2c(N3CCNCC3)ccnc2c1 0
c1cnc2c(c1)NCCC2 0
Cc1nc(-c2ccccc2)cs1 0
O=C(CN1CCNCC1)c1ccccc1 0
